GC-B act: GC-B (human) receptor activation. P20594. HEK293-GC-B cells, CNP EC30, cGMP TR-FRET; 0% at EC30 CNP, 100% saturating CNP. activation, % at 10 µM. 370,000 tested, 0.11% active. AID 1920062;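 active = activation at 10 µM reaching about 35% in either raw or pattern-adjusted values, limit read from the data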
NPR1 activator: GC-A (human) enzyme activation. P16066. HEK293 GC-A cells, cGMP TR-FRET, EC30 ANP; 0% at EC30 ANP, 100% saturating ANP. activation, % at 10 µM. 370,000 tested, 0.14% active. AID 1671463; in the data active = activation above about 40%
Target sequence (P16066 whole entry, looked up): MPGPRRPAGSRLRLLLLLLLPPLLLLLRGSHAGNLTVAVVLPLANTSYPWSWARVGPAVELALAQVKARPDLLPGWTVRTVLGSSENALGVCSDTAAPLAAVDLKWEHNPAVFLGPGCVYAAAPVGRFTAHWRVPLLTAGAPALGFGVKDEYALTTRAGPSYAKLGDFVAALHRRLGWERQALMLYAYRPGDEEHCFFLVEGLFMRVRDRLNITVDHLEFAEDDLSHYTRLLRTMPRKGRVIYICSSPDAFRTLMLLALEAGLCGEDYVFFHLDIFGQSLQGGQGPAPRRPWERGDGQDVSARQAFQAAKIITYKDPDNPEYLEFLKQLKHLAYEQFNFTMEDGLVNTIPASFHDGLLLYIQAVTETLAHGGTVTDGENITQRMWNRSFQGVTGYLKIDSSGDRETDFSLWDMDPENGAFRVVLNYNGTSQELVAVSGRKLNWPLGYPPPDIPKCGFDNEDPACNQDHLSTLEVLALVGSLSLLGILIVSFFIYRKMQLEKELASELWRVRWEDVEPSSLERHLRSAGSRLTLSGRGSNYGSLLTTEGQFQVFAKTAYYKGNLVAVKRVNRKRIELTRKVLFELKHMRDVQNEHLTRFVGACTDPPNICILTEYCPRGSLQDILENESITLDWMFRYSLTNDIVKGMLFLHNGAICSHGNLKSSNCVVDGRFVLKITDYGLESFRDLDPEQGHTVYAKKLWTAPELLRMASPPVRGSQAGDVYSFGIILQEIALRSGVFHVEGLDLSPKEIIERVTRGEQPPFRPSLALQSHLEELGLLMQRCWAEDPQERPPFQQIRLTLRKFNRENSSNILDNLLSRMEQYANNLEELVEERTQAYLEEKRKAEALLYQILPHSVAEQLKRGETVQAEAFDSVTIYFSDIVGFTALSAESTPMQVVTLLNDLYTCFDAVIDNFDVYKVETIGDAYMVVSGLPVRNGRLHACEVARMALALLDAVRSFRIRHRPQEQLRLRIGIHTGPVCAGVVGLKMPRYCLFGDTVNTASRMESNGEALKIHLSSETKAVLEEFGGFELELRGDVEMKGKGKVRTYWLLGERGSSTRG
aDG glyco act: alpha-DG glycosylation activation | Pro5-aDG cells, alpha-DG glycosylation AlphaScreen (IIH6); 0% Pro5, 100% B10-LARGE cell signal | 360,000 tested, 0.22% active | activation, % at 10 µM;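 active = activation of at least 8% versus controls, or a plate z-score of at least 8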;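 note: Pro5 are CHO cells carrying HIG-tagged alpha-DG that lacks glycosylation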
FAS-TE inh: inhibitors of human fatty acid synthase thioesterase domain; P49327; recombinant FAS-TE, OMFH fluorogenic substrate, fluorescence endpoint; inhibition, % at 15 µM; 360,000 tested, 0.67% active;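 active = compounds whose normalised, plate-corrected inhibition of enzyme fluorescence in the single-dose primary screen is 50% or more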;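 note: 0% = DMSO with enzyme and 100% = substrate without enzyme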
FAS-TE inh conf: confirmation of human fatty acid synthase thioesterase inhibitors; shares compounds with FAS-TE inh; recombinant FAS-TE, OMFH fluorogenic substrate, fluorescence; inhibition, % at 15 µM; 2,300 tested, 45% active;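 active = compounds inhibiting the enzyme by at least 50% at 15 µM in any one of the replicates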;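 note: 0% = enzyme with DMSO only and 100% = wells lacking enzyme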
* = called active by the depositor; . = no result given. Only some compounds are listed: those with a hit (about 1.1% of all), similar ones and a draw of the others.

SMILES	GC-B act	NPR1 activator	aDG glyco act	FAS-TE inh	FAS-TE inh conf
CC(=O)Nc1ccc(NC(=O)CN(c2ccc([N+](=O)[O-])cc2)S(=O)(=O)c2ccccc2)cc1	-3.5	-4.3	0.1	21.2	.
Cc1cccc(NC(=O)c2nc[nH]c2C(=O)NCCN(CCNC(=O)c2[nH]cnc2C(=O)Nc2cccc(C)c2)CCNC(=O)c2[nH]cnc2C(=O)Nc2cccc(C)c2)c1	3.5	-3.4	-0.4	84.4*	1.5
Cc1ccc(-c2nnc(NCc3nc4ccccc4[nH]3)c3ccccc23)cc1S(=O)(=O)N1CCCCC1	4.6	-2.0	0.6	68.7*	21.1
Cc1ccc(S(=O)(=O)c2c(C(=O)c3ccccc3)cnc3cc4c(cc23)OCCO4)cc1	-3.0	-4.2	0.0	69.8*	36.8
CCOC1=C2CN(S(=O)(=O)c3ccccc3)[C@@H](c3ccccc3)C[C@H]2[C@H]2C(=O)N(c3ccccc3)C(=O)[C@H]2C1	-5.9	-0.4	.	.	.
COc1ccc(CNC(=O)C[C@H]2C[C@H](C(=O)N3CCOCC3)[C@@]3(CCC4CCCC4)c4[nH]c5cc(-c6ccco6)ccc5c4CCN3C2=O)cc1OC	-1.0	0.3	0.0	36.3	.
Cc1cc(C)c(NC(=O)COC(=O)c2cc([N+](=O)[O-])ccc2N2CCOCC2)c(C)c1	0.9	1.7	-0.1	65.4*	53.8*
CCn1cc(C(=O)NCCC2=CCCCC2)c(=O)c2cc(S(=O)(=O)N(C)C)ccc21	5.3	5.5	-0.3	79.8*	82.5*
COc1ccc(-n2c(SCc3ccc([N+](=O)[O-])cc3)nnc2-c2ccc(C)cc2)cc1	-5.6	-12.8	0.1	58.2*	42.3
Cc1ccc(C)c(C(=O)COC(=O)c2cc([N+](=O)[O-])ccc2N2CCOCC2)c1	-0.6	-2.2	0.6	45.7	.
CCc1ccc(NC(=O)C(C)OC(=O)c2cccc(S(=O)(=O)N3CCc4ccccc4C3)c2)cc1 (stereo not drawn)	4.1	0.2	0.4	52.5*	19.9
COC(=O)c1ccc(CNC(=O)/C=C/c2cc([N+](=O)[O-])ccc2OC(F)F)cc1	2.0	4.4	0.7	82.7*	80.6*
CCOC(=O)[C@]12CCCCC/C=C\1N(CCc1ccc(Cl)cc1)C(=O)[C@H]2CC(=O)NCCC(C)C	0.3	-1.2	.	.	.
CCC1C/C(=C\c2cc(OC)c(OC)cc2OC)C(=O)/C(=C/c2cc(OC)c(OC)cc2OC)C1 (stereo not drawn)	.	.	-0.3	16.9	.
CCc1cccc(CC)c1NC(=O)/C(C#N)=C/c1ccccc1C(F)(F)F	-1.0	0.0	0.0	53.5*	60.7*
COc1ccc(NS(=O)(=O)c2cc(NC(=O)c3ccc(Cl)cc3)ccc2N2CCOCC2)cc1	0.8	5.5	-0.4	52.9*	6.0
O=C(O)CN1C(=O)/C(=C\c2ccccc2OCc2ccc(Cl)cc2Cl)SC1=S	2.1	1.5	-0.1	39.3	.
C[C@H](c1ccccc1)N1C[C@@H](COCc2ccccc2)Oc2cccc(N3CCCC3)c2S1(=O)=O	-2.6	1.4	.	.	.
C[C@H]1CN([C@@H](C)CO)C(=O)c2cc(NC(=O)Nc3cccc4ccccc34)ccc2O[C@@H]1CN(C)Cc1ccc(-c2ccccc2)cc1	-6.4	2.8	2.0	59.8*	16.5
C[C@]12C(=O)N(c3ccc(Cl)cc3)C(=O)N1[C@H]1c3ccccc3OC[C@@H]1[C@H]2c1ccccc1	.	.	-0.1	92.9*	12.1
COc1ccc(C2=CCN(C)C(=O)N2c2ccc([N+](=O)[O-])cc2)cc1	-1.4	-1.4	.	.	.
O=C(CN(c1ccc(Cl)cc1)S(=O)(=O)c1ccccc1)N/N=C/c1ccco1	-5.2	0.0	-0.1	57.9*	40.7*
Cc1cccc(-n2cnc3c(sc4nc(N5CCOCC5)c5c(c43)CCCC5)c2=O)c1	11.9	9.7	0.1	65.9*	5.9
CCc1cc2c(nc1CC)CCCN2S(=O)(=O)c1ccc(OC)cc1	5.0	-2.1	.	.	.
CCOC(=O)[C@H]1[C@H]2COc3ccc(C)cc3[C@@H]2N2C(=O)c3ccc(Cl)cc3NC(=O)[C@@]12C	-3.8	1.8	0.1	17.4	.
SMILES	GC-B act	NPR1 activator	aDG glyco act	FAS-TE inh	FAS-TE inh conf
Cc1ccc(S(=O)(=O)N(CC(=O)N/N=C/c2ccco2)c2cc(Cl)cc(Cl)c2)cc1	1.2	-11.4	-0.4	39.8	.
CNC(=S)N(Cc1ccc(OC)cc1)C1CC(=O)N(c2ccc(Cl)cc2)C1=O (stereo not drawn)	-2.9	-4.7	0.6	62.5*	69.8*
O=C(NC1CCCCN(Cc2ccc(Cl)cc2)C1=O)c1ccc(F)cc1 (stereo not drawn)	9.1	0.4	.	.	.
O=C(OCC(=O)N1CCc2ccccc2C1)c1cccc([N+](=O)[O-])c1	-3.4	-0.1	1.6	55.5*	67.5*
Cc1ccc(CN[C@@H]2CC[C@@]34CCCN3C(=O)CCC[C@H]4C2)o1	2.6	-0.3	.	.	.
CNC(=O)c1[nH]cnc1C(=O)Nc1ccc(Cl)cc1	-4.7	2.9	0.2	-0.5	.
O=C(CSc1nc2ccccc2c(=O)n1-c1ccc(F)cc1F)Nc1ccc2c(c1)CCC2	3.5	2.4	0.5	53.9*	12.1
CCOC(=O)N1CCN(C(=O)C[C@@H]2C(=O)N(CCc3ccc(Cl)cc3)/C3=C/CCCCC[C@@]32C(=O)OCC)CC1	-2.1	-0.6	.	.	.
O=C(COC(=O)c1cc([N+](=O)[O-])ccc1Cl)NC1CCCC1	-3.7	4.6	0.2	80.2*	87.0*
CCCC(C)C(=O)Nc1cc([N+](=O)[O-])ccc1Cl (stereo not drawn)	3.5	2.9	0.1	51.9*	64.4*
O=C(c1nn2c(C(F)(F)F)cc(-c3ccco3)nc2c1Br)N1CCCc2ccccc21	-1.6	-3.4	-0.4	13.5	.
CN1C2=N[C@H](c3ccccc3Br)CC(=O)N2/C(=C\c2ccccc2)[C@@H]1c1ccccc1	-27.4	-28.7	.	.	.
N#Cc1ccc(-c2cccnc2)nc1SCc1ccc(Cl)c(Cl)c1	11.3	9.5	0.2	41.5	.
O=C(NCCCc1ccccc1)c1ccc([N+](=O)[O-])cc1Cl	2.7	3.5	-0.1	83.7*	87.6*
S=c1[nH]nc(-c2cc(-c3ccccc3)n[nH]2)n1N=Cc1cccc(Oc2ccccc2)c1	-6.7	-9.3	.	.	.
CC(=O)Nc1nc(-c2ccc3c(c2)CCN3S(C)(=O)=O)cs1	-2.8	-1.1	-0.2	-2.4	.
CCOC(=O)[C@@H]1[C@H]2COc3ccc(Br)cc3[C@@H]2N2C(=O)N(c3cccc(Cl)c3)C(=O)[C@@]12C	-18.2	-14.8	0.4	73.3*	52.0*
COc1ccc(C2=C(C=Nc3c(C)n(C)n(-c4ccccc4)c3=O)C(c3ccccc3C)c3ccccc3O2)cc1OC (stereo not drawn)	-4.1	-0.8	-0.4	83.9*	27.8
O=c1oc(-c2ccccc2)nc2sc3c(c12)CCC3	-4.9	-18.6	0.1	41.3	.
Cc1cc(C(=O)NC(C)CCc2ccccc2)ccc1[N+](=O)[O-] (stereo not drawn)	1.3	-5.6	-0.1	52.3*	23.1
Cc1ccc(C(=O)N2CCC3(CC2)Oc2ccc(Cl)cc2C(=O)C32CC(c3ccc(Cl)cc3)=NO2)s1 (stereo not drawn)	0.0	0.9	-0.6	19.9	.
CCc1ccc(NSc2ccccc2[N+](=O)[O-])cc1	1.7	8.2	-0.6	51.2*	0.1
COC(=O)N1C(=O)[C@](c2ccccc2)(C2CCCC2)N1C(=O)OC	1.4	-10.2	0.2	80.5*	90.4*

Compound activity: PubChem, Sanford-Burnham Center for Chemical Genomics
